“And” between values parts separate entries of the source, which are not always exact repeats. Equal entries are not always repeated. Records with an inconclusive call do not appear. The source made the active and inactive calls. Unless noted, calls follow the shape of the dose curve; as a rule, active = well fitted curve in the direction sought with a large enough effect; inconclusive = small, poorly fitted or top-dose-only effect, or another doubt; inactive = no such curve, though single readings can be large; an effect the other way counts as inactive or inconclusive.
How the values were obtained:
[1] = qHTS for compounds that reverse cellular toxicity of Amyloid beta (A-beta) peptide in yeast: LOPAC Validation Assay (AID 720559); settings: Potency: rescue of growth toxicity;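 also: plate controls were DMSO for no effect and equimolar ferric chloride plus clioquinol rescue for full effect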
How it was run: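 Here, A-beta-toxic yeast grow with test compounds at 30 C for 48 hr before optical density at 600 nm is recorded; data are normalized against DMSO and the FeCl3-clioquinol control.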

[2] = qHTS for Activators of Parkin Expression: LOPAC Validation Assay (NLuc Reporter) (AID 720572;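 also: 0% = DMSO and 100% = positive control compound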)
How it was run: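 Neuronal cells with a Parkin promoter-driven FLuc/NLuc coincidence reporter were treated 24 h at 37 C in 7-point dose response (LOPAC). NLuc luminescence read after FLuc; signals normalized to DMSO and positive control (100%).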

[3] = qHTS for Activators of Parkin Expression: LOPAC Validation Assay (FLuc Reporter) (AID 720573;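 also: 0% = DMSO and 100% = positive control compounds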)
How it was run: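 Readout is FLuc luminescence from neuronal reporter cells (Parkin promoter, FLuc plus NLuc) after 24 h compound exposure in dose response. Values normalized to neutral DMSO and positive-control compounds.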

[4] = biological target: T1, Hexokinase-4 (Homo sapiens) + Glucokinase regulatory protein (Homo sapiens) (UniProt P35557+Q14397); assay: qHTS assay for inhibitors of recombinant human GCK-GKRP interaction: Diaphorase-coupled assay (AID 743205)
How it was run: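 Signal derives from resorufin generated by diaphorase, linked to GCK turnover of glucose (5 mM) and ATP (0.4 mM). Enzyme complex was added after a 20-minute compound preincubation and monitored for 30 minutes.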

[5] = biological target: T1, Hexokinase-4 (Homo sapiens) + Glucokinase regulatory protein (Homo sapiens); assay: qHTS assay for inhibitors of recombinant human GCK-GKRP interaction: ADP-Glo assay (AID 743206);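 also: plate controls were DMSO plus enzyme for no effect and no enzyme for full effect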
How it was run: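 GST-GCK and FLAG-GKRP (15 nM each in the dispensed mix, with 2 uM S6P) react with 0.4 mM ATP and 5 mM glucose (final) in Hepes pH 7.6 for 60 min at room temperature. ADP is measured by ADP-Glo luminescence.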

[6] = biological target: T1, Hexokinase-4 (Homo sapiens) + Glucokinase regulatory protein (Homo sapiens); assay: qHTS assay for inhibitors of recombinant human GCK-GKRP interaction: HTRF assay (AID 743207);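 also: 0% = DMSO with GCK present and -100% = DMSO wells lacking GCK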
How it was run: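 Titration screening format: recombinant GST-GCK and FLAG-GKRP at 5 nM, S6P at 2 uM, labelled anti-tag antibodies, 60 min at RT, dual-wavelength HTRF readout.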

[7] = qHTS Assay for Identifying Gametocytocidal Compounds (AID 743244); also: potency is read from the fitted curve at half-maximal effect;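 as to max response: % is scaled to controls: 0 for no effect and ±100 for the full control effect; actives lower the fluorescent signal which means gametocytes are killed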; settings: P. falciparum 3D7 stage III-V gametocytes, alamarBlue, 72 h; max response: active compounds read low
How it was run: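 Late gametocytes (III–V), P. falciparum 3D7; 72 h drug, then 24 h alamarBlue; resazurin reduction read by fluorescence.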

[8] = qHTS assay for small molecule agonists of the antioxidant response element (ARE) signaling pathway measured by Nrf2-dependant transcriptional activity - cell viability counter screen (AID 720653; active = well fitted curve in the direction sought with a large enough effect in the repeat runs; an effect the other way counts as inactive or inconclusive; also: % is scaled to controls: 0 for no effect and ±100 for the full control effect); settings: ARE-bla HepG2 viability, CellTiter-Glo ATP luminescence, 16 h; max response: active compounds read low
How it was run: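 ARE-bla HepG2 cells treated with compounds for 16 h at 37C; this counter screen measures viability as intracellular ATP by CellTiter-Glo luminescence after 30 min at room temperature.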

T1 sequence (P35557 whole entry, looked up): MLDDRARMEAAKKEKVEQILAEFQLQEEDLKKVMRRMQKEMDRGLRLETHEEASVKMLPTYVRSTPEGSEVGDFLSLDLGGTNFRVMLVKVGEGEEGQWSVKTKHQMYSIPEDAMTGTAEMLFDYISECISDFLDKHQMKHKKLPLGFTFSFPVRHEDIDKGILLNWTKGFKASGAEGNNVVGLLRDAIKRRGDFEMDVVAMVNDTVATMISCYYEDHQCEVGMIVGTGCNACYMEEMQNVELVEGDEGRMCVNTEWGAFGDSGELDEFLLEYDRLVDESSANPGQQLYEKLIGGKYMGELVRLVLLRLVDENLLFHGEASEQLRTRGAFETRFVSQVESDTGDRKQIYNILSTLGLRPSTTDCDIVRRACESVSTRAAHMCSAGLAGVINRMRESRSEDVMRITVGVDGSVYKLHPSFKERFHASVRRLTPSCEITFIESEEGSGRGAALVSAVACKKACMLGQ
T1 sequence (Q14397 whole entry, looked up): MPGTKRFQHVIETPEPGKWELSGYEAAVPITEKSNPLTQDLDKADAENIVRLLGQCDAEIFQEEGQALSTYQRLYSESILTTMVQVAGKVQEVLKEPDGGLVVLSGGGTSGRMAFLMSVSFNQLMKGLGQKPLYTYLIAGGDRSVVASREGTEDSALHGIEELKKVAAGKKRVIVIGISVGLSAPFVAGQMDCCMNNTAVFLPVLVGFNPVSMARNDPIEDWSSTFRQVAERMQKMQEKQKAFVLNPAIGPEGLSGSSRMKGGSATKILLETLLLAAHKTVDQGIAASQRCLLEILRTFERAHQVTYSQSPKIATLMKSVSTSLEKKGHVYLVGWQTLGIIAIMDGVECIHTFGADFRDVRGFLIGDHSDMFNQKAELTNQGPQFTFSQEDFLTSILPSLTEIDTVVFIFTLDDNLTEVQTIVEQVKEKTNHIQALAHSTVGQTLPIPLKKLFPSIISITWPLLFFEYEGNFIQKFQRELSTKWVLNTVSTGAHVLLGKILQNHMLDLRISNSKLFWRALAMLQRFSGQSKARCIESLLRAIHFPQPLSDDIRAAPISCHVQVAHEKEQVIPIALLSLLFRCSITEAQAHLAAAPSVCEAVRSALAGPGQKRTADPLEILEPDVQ

CCCCCCCC/C=C\CCCCCCCC(=O)NCCO
inactive: Potency [1] | Potency [2] | Potency [3] | outcome [4] | Potency [5] | Potency [6] | max response [7] 8.34%

CN1C2CCC1CC(OC(=O)C(O)c1ccccc1)C2 (stereo unspecified)
inactive: Potency [1] | Potency [2] | Potency [3] | outcome [4] | Potency [5] | Potency [6] | max response [7] 30%

CCCC1(C)C(C#N)(C#N)C1(C#N)C#N
inactive: Potency [1] | Potency [2] | Potency [3] | outcome [4] | Potency [5] | Potency [6]
active: Potency [7] 2.24 µM

CO/S(=N\S(=O)(=O)c1ccc(Cl)cc1)c1ccc([N+](=O)[O-])cc1 (stereo unspecified)
inactive: Potency [1] | Potency [2] | Potency [3] | outcome [4] | Potency [5] | Potency [6] | max response [7] 19.6%

CCC1C(=O)OCC1Cc1cncn1C (stereo unspecified)
inactive: Potency [1] | Potency [2] | Potency [3] | outcome [4] | Potency [5] | Potency [6] | max response [7] -1.02% and -1.03% and -9.17%

Nc1nc(SCc2ccc([N+](=O)[O-])cc2)c2ncn([C@@H]3O[C@H](CO)[C@@H](O)[C@H]3O)c2n1
inactive: Potency [1] | Potency [2] | Potency [3] | outcome [4] | Potency [5] | Potency [6] | max response [7] 22.6%

O=C(O)c1cc(=O)c2c(Cl)cc(Cl)cc2[nH]1
inactive: Potency [1] | Potency [2] | Potency [3] | outcome [4] | Potency [5] | Potency [6] | max response [7] 14.4%

CC(C)(C=O)Cc1cc(C(C)(C)C)c(O)c(C(C)(C)C)c1
inactive: Potency [1] | Potency [2] | Potency [3] | outcome [4] | Potency [5] | Potency [6] | max response [7] 8.22%

C[C@@H](CN1CCC(Cc2ccccc2)CC1)[C@@H](O)c1ccc(O)cc1
inactive: Potency [1] | Potency [2] | Potency [3] | outcome [4] | Potency [5] | Potency [6] | max response [7] 31%

CC(C)NC[C@@H](O)c1ccc(O)c(O)c1
inactive: Potency [1] | Potency [2] | Potency [3] | outcome [4] | Potency [5] | max response [7] 19.2%

COC(=O)c1c(C)[nH]c(C)c1C(=O)c1ccccc1Cc1ccccc1
inactive: Potency [1] | Potency [2] | Potency [3] | outcome [4] | Potency [5] | Potency [6] | max response [7] -0.767%

CCc1c(C(=O)NCCc2ccc(N3CCCCC3)cc2)[nH]c2ccc(Cl)cc12
inactive: Potency [1] | Potency [2] | Potency [3] | outcome [4] | Potency [5] | max response [7] 11.6%

c1ccc(-c2ccccn2)nc1
inactive: Potency [1] | Potency [2] | Potency [3] | outcome [4] | Potency [5] | Potency [6] | max response [7] 29.6%

COc1ccccc1N1CCN(CCCCNS(=O)(=O)c2cccc3c(N(C)C)cccc23)CC1
inactive: Potency [1] | Potency [2] | Potency [3] | outcome [4] | Potency [5] | Potency [6] | max response [7] 10.4%

COc1cc2c(CCNC(C)=O)c[nH]c2cc1Cl
inactive: Potency [1] | Potency [2] | Potency [3] | outcome [4] | Potency [5] | Potency [6] | max response [7] 6.49%

CSc1nc(N)c2ncn([C@@H]3O[C@H](COP(=O)(O)OP(=O)(O)OP(=O)(O)O)[C@@H](O)[C@H]3O)c2n1
inactive: Potency [1] | Potency [2] | Potency [3] | outcome [4] | Potency [5] | Potency [6] | max response [7] 11.9%

CCCCC#Cc1nc(NC)c2ncn([C@@H]3O[C@H](CO)[C@@H](O)[C@H]3O)c2n1
inactive: Potency [1] | Potency [2] | Potency [3] | outcome [4] | Potency [5] | Potency [6] | max response [7] 34.4%

CCCCCCCCCCCCCCCC(=O)OC(CC(=O)O)C[N+](C)(C)C (stereo unspecified)
inactive: Potency [1] | Potency [2] | Potency [3] | outcome [4] | Potency [5] | Potency [6] | max response [7] -5.64%

CC(C)CC(NP(=O)(O)O[C@@H]1O[C@@H](C)[C@H](O)[C@@H](O)[C@H]1O)C(=O)NC(Cc1c[nH]c2ccccc12)C(=O)O (stereo partly specified)
inactive: Potency [1] | Potency [2] | Potency [3] | outcome [4] | Potency [5] | max response [7] 18.7%

O=C(c1ccc(OCCCc2cnc[nH]2)cc1)C1CC1
inactive: Potency [1] | Potency [2] | outcome [4] | Potency [5] | Potency [6] | max response [7] 42%

N.N.O=C(O)C1(C(=O)O)CCC1.[Pt]
inactive: Potency [1] | Potency [2] | Potency [3] | outcome [4] | Potency [5] | max response [7] -4.37%

CC(=O)/C=C1\C(=O)N(C)c2ccccc21
inactive: Potency [1] | Potency [2] | Potency [3] | outcome [4] | Potency [5] | max response [7] -11.9%

CCCCN1CCC(n2c(=O)[nH]c3ccccc32)CC1
inactive: Potency [1] | Potency [2] | Potency [3] | outcome [4] | Potency [5] | max response [7] 5.22%

OCC1O[C@H](O)C(Cl)C(O)C1O (stereo partly specified)
inactive: Potency [1] | Potency [2] | Potency [3] | outcome [4] | Potency [5] | max response [7] 14.4%

NCCNC(=O)c1ncsc1-c1cccc(F)c1
inactive: Potency [1] | Potency [2] | Potency [3] | outcome [4] | Potency [5] | max response [7] 3.56%

CN1C2CC(OC(=O)[C@H](CO)c3ccccc3)CC1C1OC12 (stereo partly specified)
inactive: Potency [1] | Potency [2] | Potency [3] | outcome [4] | Potency [5] | max response [7] 21.9%

O=C1NC(=O)/C(=C/c2ccc(-c3ccc(F)cc3O)o2)S1
inactive: Potency [1] | Potency [2] | outcome [4] | Potency [5] | Potency [6] | max response [7] -4.42%

Oc1ccccc1O
inactive: Potency [1] | Potency [2] | max response [8] -28.6% | outcome [4] | Potency [5] | Potency [6]

O=C(/C=C/c1ccc(O)c(O)c1)OCCc1ccccc1
inactive: Potency [1] | Potency [2] | outcome [4] | Potency [5] | Potency [6]

OC[C@H]1O[C@@H](n2cnc3c(Nc4ccccc4)ncnc32)[C@H](O)[C@@H]1O
inactive: Potency [1] | Potency [2] | outcome [4] | Potency [5] | Potency [6] | max response [7] -5.57%

Oc1cc2c(cc1O)CN(C(=S)NCCc1ccc(Cl)cc1)CCC2
inactive: Potency [1] | Potency [3] | outcome [4] | Potency [5] | Potency [6]

O=C1NC(=O)/C(=C/c2ccc3nccnc3c2)S1
inactive: Potency [1] | Potency [2] | outcome [4] | Potency [5] | max response [7] -5.45%

NC(=S)c1ccc[n+]([C@@H]2O[C@@H](COP(=O)([O-])OP(=O)(O)OC[C@H]3O[C@@H](n4cnc5c(N)ncnc54)[C@H](OP(=O)(O)O)[C@@H]3O)C(O)C2O)c1 (stereo partly specified)
inactive: Potency [1] | Potency [2] | Potency [3] | outcome [4] | Potency [5] | max response [7] 5.56%

Source: PubChem BioAssay (NCATS)
